What was measured:
Test in all cases: log2 ratio of Biotin-Ahx-Ub-VS probe labelling (fragment/DMSO); higher = less target engagement (more negative = stronger competition), active = hit call of the paper (q ≤ 0.05, log2 ratio ≤ -1)
Conditions in all cases: compound concentration: 200 uM; treatment time: 3 h
[1] = target: T1, OTUD6B (UniProt Q8N6M0)
T1 sequence (whole entry): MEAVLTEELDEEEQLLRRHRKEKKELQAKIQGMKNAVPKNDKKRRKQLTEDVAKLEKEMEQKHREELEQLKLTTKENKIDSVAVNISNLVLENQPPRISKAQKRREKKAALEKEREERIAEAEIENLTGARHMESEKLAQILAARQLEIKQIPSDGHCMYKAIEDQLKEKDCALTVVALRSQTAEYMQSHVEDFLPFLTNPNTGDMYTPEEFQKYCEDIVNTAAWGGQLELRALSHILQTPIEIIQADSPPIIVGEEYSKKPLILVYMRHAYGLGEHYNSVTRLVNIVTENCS
Summary of the method: (§1)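 Each value is an average log2 ratio of fragment to vehicle, tested by unpaired t-test. The underlying Spectronaut label-free quantities were global-median-normalised, and only proteins with ≥2 unique peptides were included. Triplicate HEK293T lysate samples (495 µg) were exposed to fragment at 200 µM or vehicle for 3 h, then to Biotin-Ahx-Ub-VS at 0.5 µM final for 1 h, before NeutrAvidin enrichment of labelled DUBs, LysC and trypsin digestion, and diaPASEF LC-MS/MS.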

[2] = target: T2, OTUD7B (UniProt Q6GQQ9)
T2 sequence (whole entry): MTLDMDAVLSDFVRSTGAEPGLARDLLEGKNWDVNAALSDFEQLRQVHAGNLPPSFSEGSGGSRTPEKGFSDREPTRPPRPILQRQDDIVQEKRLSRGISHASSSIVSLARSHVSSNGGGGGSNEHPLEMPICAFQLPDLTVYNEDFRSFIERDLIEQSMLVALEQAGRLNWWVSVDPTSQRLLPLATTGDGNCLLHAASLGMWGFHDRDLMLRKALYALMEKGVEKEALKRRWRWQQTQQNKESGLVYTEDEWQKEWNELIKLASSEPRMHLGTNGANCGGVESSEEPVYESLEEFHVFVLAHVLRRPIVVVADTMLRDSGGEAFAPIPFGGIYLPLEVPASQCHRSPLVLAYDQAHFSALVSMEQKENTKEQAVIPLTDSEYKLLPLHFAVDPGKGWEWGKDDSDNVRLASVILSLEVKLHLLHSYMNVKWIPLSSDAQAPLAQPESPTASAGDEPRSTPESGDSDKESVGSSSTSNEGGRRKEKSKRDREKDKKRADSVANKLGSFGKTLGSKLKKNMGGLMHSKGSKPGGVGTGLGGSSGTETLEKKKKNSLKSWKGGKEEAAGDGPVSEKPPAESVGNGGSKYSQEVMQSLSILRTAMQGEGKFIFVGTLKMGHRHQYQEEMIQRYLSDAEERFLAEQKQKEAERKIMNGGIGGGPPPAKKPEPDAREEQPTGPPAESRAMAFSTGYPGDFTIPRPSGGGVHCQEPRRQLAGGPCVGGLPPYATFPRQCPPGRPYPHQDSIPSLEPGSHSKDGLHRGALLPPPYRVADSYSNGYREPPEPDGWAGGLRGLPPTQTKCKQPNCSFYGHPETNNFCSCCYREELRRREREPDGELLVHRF
Summary of the method: as §1

[3] = target: PRPF8 (UniProt Q6P2Q9)
Summary of the method: as §1

[4] = target: T3, PSMD7 (UniProt P51665)
T3 sequence (whole entry): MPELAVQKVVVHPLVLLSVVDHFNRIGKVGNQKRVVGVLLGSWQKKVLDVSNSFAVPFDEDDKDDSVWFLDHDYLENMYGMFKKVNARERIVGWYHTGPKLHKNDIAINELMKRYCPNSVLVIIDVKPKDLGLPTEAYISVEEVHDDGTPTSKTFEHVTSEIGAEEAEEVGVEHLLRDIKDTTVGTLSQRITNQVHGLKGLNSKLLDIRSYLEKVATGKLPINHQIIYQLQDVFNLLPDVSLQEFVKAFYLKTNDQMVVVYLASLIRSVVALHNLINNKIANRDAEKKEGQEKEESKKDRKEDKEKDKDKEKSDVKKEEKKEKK
Summary of the method: as §1

[5] = target: UCHL1 (UniProt P09936)
Summary of the method: as §1

[6] = target: T4, UCHL3 (UniProt P15374)
T4 sequence (whole entry): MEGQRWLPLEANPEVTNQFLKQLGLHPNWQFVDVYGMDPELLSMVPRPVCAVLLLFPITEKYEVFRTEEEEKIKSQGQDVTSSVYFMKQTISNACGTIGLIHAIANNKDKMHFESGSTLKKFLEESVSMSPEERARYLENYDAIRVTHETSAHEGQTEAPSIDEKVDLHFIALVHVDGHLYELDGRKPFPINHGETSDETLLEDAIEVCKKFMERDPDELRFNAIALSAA
Summary of the method: as §1

[7] = target: T5, UCHL5 (UniProt Q9Y5K5)
T5 sequence (whole entry): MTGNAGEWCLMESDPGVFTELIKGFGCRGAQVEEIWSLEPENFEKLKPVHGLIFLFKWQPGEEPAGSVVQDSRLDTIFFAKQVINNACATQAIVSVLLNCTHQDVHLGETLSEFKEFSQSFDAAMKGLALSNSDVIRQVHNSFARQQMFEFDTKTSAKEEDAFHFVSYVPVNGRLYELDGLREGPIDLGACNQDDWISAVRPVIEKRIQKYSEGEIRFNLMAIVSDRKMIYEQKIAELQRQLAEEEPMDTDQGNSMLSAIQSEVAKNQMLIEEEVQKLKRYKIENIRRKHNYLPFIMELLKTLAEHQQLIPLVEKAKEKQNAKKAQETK
Summary of the method: as §1

[8] = target: USP10 (UniProt Q14694)
Summary of the method: as §1

[9] = target: T6, USP15 (UniProt Q9Y4E8)
T6 sequence (whole entry): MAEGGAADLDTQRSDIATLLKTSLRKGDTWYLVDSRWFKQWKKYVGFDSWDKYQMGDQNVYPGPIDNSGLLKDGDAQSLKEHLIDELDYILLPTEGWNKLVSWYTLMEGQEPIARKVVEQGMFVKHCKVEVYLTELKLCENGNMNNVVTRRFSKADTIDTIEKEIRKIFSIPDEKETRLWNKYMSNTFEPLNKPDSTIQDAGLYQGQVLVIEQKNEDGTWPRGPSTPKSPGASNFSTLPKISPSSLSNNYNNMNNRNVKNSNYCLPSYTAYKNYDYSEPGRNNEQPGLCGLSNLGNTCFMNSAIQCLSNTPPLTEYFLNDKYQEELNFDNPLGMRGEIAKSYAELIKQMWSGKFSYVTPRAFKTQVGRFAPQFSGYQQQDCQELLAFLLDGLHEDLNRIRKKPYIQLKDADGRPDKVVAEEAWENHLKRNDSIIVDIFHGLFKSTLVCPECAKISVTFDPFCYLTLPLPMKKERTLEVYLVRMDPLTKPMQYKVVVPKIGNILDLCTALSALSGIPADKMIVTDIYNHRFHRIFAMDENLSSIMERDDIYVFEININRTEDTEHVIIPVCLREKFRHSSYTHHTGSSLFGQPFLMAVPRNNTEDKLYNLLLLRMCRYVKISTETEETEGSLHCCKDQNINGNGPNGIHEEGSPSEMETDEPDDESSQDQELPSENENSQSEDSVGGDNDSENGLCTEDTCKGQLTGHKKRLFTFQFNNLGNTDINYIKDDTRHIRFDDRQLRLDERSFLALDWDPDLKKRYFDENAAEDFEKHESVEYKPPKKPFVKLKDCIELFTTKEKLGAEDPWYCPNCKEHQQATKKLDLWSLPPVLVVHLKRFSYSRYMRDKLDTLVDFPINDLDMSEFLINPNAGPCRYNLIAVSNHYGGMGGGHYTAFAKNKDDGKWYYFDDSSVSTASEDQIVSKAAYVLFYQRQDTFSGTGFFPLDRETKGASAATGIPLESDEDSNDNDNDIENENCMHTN
Summary of the method: as §1

[10] = target: USP16 (UniProt Q9Y5T5)
Summary of the method: as §1

Measured: log2 ratio of Biotin-Ahx-Ub-VS probe labelling

Chain of USP16 (Q9Y5T5 whole entry, looked up): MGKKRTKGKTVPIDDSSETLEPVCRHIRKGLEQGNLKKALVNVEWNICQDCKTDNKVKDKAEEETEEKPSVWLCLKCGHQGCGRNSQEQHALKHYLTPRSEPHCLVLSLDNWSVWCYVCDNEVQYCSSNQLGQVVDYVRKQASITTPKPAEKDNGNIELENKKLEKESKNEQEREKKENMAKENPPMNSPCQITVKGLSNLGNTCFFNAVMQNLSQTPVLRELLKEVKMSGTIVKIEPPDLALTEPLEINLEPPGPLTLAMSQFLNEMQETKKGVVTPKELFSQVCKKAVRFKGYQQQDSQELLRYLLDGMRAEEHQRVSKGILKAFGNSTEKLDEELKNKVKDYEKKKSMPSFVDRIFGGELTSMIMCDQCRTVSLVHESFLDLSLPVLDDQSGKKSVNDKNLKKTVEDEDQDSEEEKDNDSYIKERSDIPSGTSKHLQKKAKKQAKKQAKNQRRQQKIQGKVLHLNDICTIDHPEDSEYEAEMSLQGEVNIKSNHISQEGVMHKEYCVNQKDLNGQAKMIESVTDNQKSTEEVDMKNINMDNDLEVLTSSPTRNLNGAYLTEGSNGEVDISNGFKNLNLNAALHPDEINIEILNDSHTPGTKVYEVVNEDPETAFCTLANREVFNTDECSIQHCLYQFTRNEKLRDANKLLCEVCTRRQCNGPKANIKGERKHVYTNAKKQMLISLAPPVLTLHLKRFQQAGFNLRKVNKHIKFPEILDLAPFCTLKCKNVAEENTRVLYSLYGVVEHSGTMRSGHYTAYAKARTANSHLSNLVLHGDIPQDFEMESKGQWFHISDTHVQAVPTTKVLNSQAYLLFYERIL
Chain of USP10 (Q14694 whole entry): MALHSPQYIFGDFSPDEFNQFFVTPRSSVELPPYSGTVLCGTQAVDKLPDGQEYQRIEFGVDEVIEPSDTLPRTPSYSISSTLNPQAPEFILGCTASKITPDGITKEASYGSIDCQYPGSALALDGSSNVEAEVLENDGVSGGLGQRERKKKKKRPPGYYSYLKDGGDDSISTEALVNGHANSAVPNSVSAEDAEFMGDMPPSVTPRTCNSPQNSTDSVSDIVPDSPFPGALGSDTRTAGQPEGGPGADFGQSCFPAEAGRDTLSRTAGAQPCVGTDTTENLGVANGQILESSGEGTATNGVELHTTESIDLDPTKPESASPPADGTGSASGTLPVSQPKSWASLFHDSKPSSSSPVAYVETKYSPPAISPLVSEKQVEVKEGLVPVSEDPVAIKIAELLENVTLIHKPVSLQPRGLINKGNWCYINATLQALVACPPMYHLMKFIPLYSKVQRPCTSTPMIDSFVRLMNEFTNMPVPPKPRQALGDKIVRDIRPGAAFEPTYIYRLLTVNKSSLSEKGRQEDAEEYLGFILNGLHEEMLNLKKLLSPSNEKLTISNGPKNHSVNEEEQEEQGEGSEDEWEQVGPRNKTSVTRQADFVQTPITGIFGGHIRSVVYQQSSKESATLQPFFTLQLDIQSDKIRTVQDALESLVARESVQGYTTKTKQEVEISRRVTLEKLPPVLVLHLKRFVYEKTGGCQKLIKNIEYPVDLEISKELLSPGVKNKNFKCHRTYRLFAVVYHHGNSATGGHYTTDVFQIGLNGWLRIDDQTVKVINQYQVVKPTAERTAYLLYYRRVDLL
Chain of UCHL1 (P09936 whole entry, looked up): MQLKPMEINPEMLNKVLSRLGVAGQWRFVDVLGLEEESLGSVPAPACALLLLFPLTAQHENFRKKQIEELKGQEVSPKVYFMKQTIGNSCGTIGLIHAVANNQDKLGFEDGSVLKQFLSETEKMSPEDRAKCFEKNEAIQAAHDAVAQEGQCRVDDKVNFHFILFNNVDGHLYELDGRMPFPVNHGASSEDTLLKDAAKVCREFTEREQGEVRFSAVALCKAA

Cl.O=C(CCl)N1CCn2ncc(O)c2C1
active: [2] -1.54 | [5] -1.49 | [7] -1.12
inactive: [1] -0.223 | [3] 0.218 | [4] -0.249 | [6] -0.188 | [8] -0.00467 | [9] -0.99 | [10] -0.0885

From the supplement of paper PMC11732987, “Enantioselective OTUD7B fragment discovery through chemoproteomics screening and high-throughput optimisation” (Communications Chemistry, 2025)
